In PubChem BioAssay AID1063 (University of Pittsburgh Molecular Library Screening Center, 2008) one finds inhibition data, which are given here for 95 molecules.

The campaign covered roughly 200,000 compounds. About 18,000 (9%) were called active. Rule as the data show it: active = inhibition above about 50%; inactive = the rest. The list comes from a sample in which actives are over-represented; it also holds similar structures and randomly drawn compounds.

The assay is described as follows: Leishmania major promastigote growth inhibition, primary screen (AID 1063).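 Also: promastigotes grown with compound for 44 hours at 28 °C.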 The following applies: Leishmania major promastigotes, resazurin fluorescence viability; at 10 µM; stronger effect = higher value. (Alamar Blue is a resazurin reagent that responds to reducing activity.)
In the case of `CCOc1ccccc1Nc1ccc(C(=O)O)cc1[N+](=O)[O-]`, the inhibition was -1.36% (inactive).

As to `CCOc1ccccc1NC(=O)c1cccnc1`, the inhibition is -2.23% (inactive).

In the case of `CC(C)n1c(=O)[nH]c2cc(C(=O)Nc3ccccc3)ccc21`, the inhibition was -2.18% (inactive).

Consider `CCc1nnc(NC(=O)CSc2nnnn2-c2cccc(C(C)=O)c2)s1`, for which the inhibition was -4.47% (inactive).

In the case of `Cc1ccccc1OCC(=O)Nc1ccc(N2CCN(C(=O)C(C)C)CC2)c(Cl)c1`, the inhibition is 40.7% (inactive). To `Cc1cc(-c2csc(N)n2)c(C)n1Cc1ccccc1` belongs 7.08% (inactive).

Regarding `Cn1c2ccccc2c2c(C(=O)N3CCN(c4ccc(F)cc4)CC3)cn(C3CCCC3)c(=O)c21`, the inhibition is 99.4% (active). To `Cc1cccc(NC(=S)Nc2ccc3cn[nH]c3c2)c1` belongs 5.93% (inactive). As to `COc1ccc2ccccc2c1CNc1nnnn1C`, the inhibition is 1.31% (inactive). In the case of `COC(=O)C(C)N=Cc1ccccc1` (stereo not given), the inhibition was -2.89% (inactive).

With `O=C(CN1C(=O)C2C3C=CC(C3)C2C1=O)NCCc1ccccc1Cl` (stereo not given), the inhibition was 0.65% (inactive). To `CNC(=O)/C(C#N)=C/c1c(F)cccc1Cl` belongs 99.2% (active); to `COC(=O)c1nc2ccccc2s1`, -8.95% (inactive). For the molecule `CN(C(=O)CSc1nc(C2CC2)nc2ccccc12)c1nc(-c2ccccc2)cs1`, the inhibition is 54.6% (active).

Take `Cc1ccn2cc(C(=O)NC3CCN(Cc4ccccc4)CC3)nc2c1`: the inhibition was 4.6% (inactive).

For the molecule `Cn1c(CCC(=O)OCC(=O)NCc2ccccc2Cl)nc(=O)c2ccccc21`, the inhibition is -0.71% (inactive).

With `Cc1ccc(Cl)cc1NC(=O)c1ccccn1`, the inhibition was -2.2% (inactive). To `O=C(CSc1nnc(Nc2ccccc2)s1)Nc1cccnc1Cl` belongs 66.3% (active). To `Cc1cc(-c2ccc(/C=N/n3cnnc3)o2)c([N+](=O)[O-])cc1C` belongs 2.14% (inactive); to `O=C(/C=C/c1ccc(OCc2c(F)cccc2Cl)cc1)N1CCOCC1`, 35.5% (inactive). With `Cc1ccc(NC(=O)c2ccccn2)cc1S(=O)(=O)N1CCOCC1`, the inhibition is -1.09% (inactive). Turning to `Cc1cc(C)n(-c2nc(SCC(=O)N3CCCC3)c3c4c(sc3n2)CCCC4)n1`, the inhibition is 63.1% (active). As for `CC(C)N1CCC(=NNc2ccc([N+](=O)[O-])cc2S(=O)(=O)N2CCOCC2)CC1`, the inhibition was 100% (active). In the case of `CCN(CC)CCNCc1ccc(OCc2ccc(Cl)nc2)c(OC)c1`, the inhibition was -3.17% (inactive). To `O=C(O)CCc1nc2cc(Cl)ccc2n(Cc2ccccc2)c1=O` belongs -0.11% (inactive); to `CCOC(=O)c1oc2ccccc2c1NC(=O)c1cccs1`, -2.52% (inactive); to `Cc1ccc(NC(=O)CSc2nnc(CNC(=O)c3ccccc3F)o2)cc1`, -3.87% (inactive). Regarding `Nc1ccc(C(=O)OCC(=O)NC2CCCc3ccccc32)cc1[N+](=O)[O-]` (stereo not given), the inhibition was -5.78% (inactive). The figure for `COc1ccc(CCNC(=O)CSc2nnc3ccc(-c4ccncc4)nn23)cc1` is -2.23% (inactive); for `Cc1ccc(NC(=O)CSCC(=O)NC2CCCCC2)cc1` it is 14.3% (inactive); for `Cc1cccc(N2CCN(C(=O)c3cnn4c(C(F)F)cc(-c5ccccc5)nc34)CC2)c1C` it is 90.6% (active). To `CNCC(O)CN1CCN(c2ccccc2OC)CC1` (stereo not given) belongs -6.68% (inactive).

As for `O=C(c1ccc(F)cc1)n1cc(C(=S)N2CCOCC2)c2ccccc21`, the inhibition was -2.86% (inactive). Consider `Cc1ccc2[nH]c(=O)c(CN(CCCN(C)C)C(=O)Nc3cccc(Cl)c3)cc2c1`, for which the inhibition was 93.2% (active). To `C=CCNc1nc(Nc2ccc(Cl)cc2)nc(OC)n1` belongs 41.2% (inactive); to `Cc1ccc(-n2cc(CN(C)Cc3nccn3C)c(-c3cccc(C)c3)n2)cc1`, 39% (inactive); to `CCN(c1ccccc1)S(=O)(=O)c1cccc(C(=O)O)c1`, -3.46% (inactive). The figure for `Cc1ccc(NC(=S)NCc2ccccc2Cl)c(C)c1` is 22.1% (inactive); for `COc1cccc(NC(=O)CS(=O)(=O)c2cn(CC(=O)N3CCOCC3)c3ccccc23)c1` it is -7.03% (inactive); for `COc1cccc(OCCCN2CCCCCC2)c1` it is 91.6% (active). To `COc1ccc(NC(=O)CN(C)CC(=O)Nc2cccc(C(F)(F)F)c2)cc1` belongs 6.17% (inactive); to `CC(=O)NC(Cc1ccccc1)C(=O)NC1CCN(c2ncccc2[N+](=O)[O-])CC1` (stereo not given), 57.3% (active); to `Cc1nn(CC2CC2)c(=O)n1N(C)c1ncc(C(F)(F)F)cc1Cl`, 74.1% (active). `COc1ccc(C2=NN(c3nc4ccccc4s3)C(=O)C2)cc1`: the inhibition is -7.22% (inactive). To `CCS(=O)(=O)c1ccc(O)c(NC(=O)COc2ccc(Cl)cc2)c1` belongs -12.8% (inactive); to `COCCOC(=O)C1=C(C)N=c2s/c(=C\c3cccs3)c(=O)n2C1c1cccs1` (stereo not given), 7.92% (inactive); to `CC(C)(C)NCCCOc1ccc(Cl)cc1C(C)(C)C`, 100% (active). Take `COc1ccc(C2CC(c3ccc(Cl)cc3Cl)Nc3nc(N)nn32)cc1OC` (stereo not given): the inhibition was -5% (inactive).

As to `CCC(c1nnnn1C1CCCC1)N(Cc1cccs1)Cc1cc2cccc(C)c2[nH]c1=O` (stereo not given), the inhibition was 30.1% (inactive). To `CC(=O)NCCC(=O)Nc1cc(S(=O)(=O)N2CCOCC2)ccc1N1CCOCC1` belongs 0.47% (inactive); to `Cc1ccccc1C(OCC(O)CN1CCCCC1CCO)c1ccccc1` (stereo not given), 99.7% (active); to `COc1ccccc1CC(=O)Nc1ccc([N+](=O)[O-])cc1OC`, -0.93% (inactive). The figure for `COc1ccccc1-c1noc(CSc2nc(C)cc(=O)[nH]2)n1` is -6.37% (inactive). As for `CCOCCCNS(=O)(=O)Cc1ccccc1`, the inhibition was -9.59% (inactive). The figure for `N#C/C(=C/c1ccc(N2CCCCC2)o1)C(=O)NCCc1c[nH]c2ccccc12` is 0.13% (inactive); for `Cc1cc(C)c(C#N)c(N2CCC(C(N)=O)CC2)n1` it is -0.97% (inactive); for `COc1ccc(S(=O)(=O)N2CCC(C(=O)N3CCOCC3)CC2)cc1OC` it is -6.25% (inactive). The figure for `Cc1cccc(C)c1NC(=O)Nc1ccccc1-n1ccnc1` is -5.13% (inactive); for `COc1ccc(-c2csc(NC(=O)c3ccc(N4C(=O)CCC4=O)cc3)n2)cc1OC` it is 6.8% (inactive); for `O=C(Nc1cccnc1)c1ccc(Cl)c([N+](=O)[O-])c1` it is 1.22% (inactive). To `COc1ccc2c(CN3CCN(S(=O)(=O)c4cccs4)CC3)cc(=O)oc2c1` belongs 2.99% (inactive); to `Cc1ccc2c(c1)C(c1ccccc1)N(C(=O)c1ccc(S(=O)(=O)N3CCOCC3)cc1)CC(=O)N2` (stereo not given), 56.5% (active); to `COc1ccc(NS(=O)(=O)c2ccc(O)c(C(=O)OCC(=O)NC3CCCCC3)c2)cc1`, -3.84% (inactive).

Regarding `COc1cc(/C=N/Nc2ccc(C)cc2)cc(Br)c1O`, the inhibition was -20.7% (inactive). To `CCS(=O)(=O)C1=NSC2=NC(=O)/C(=C\c3cc(C)n(-c4cccc(OC)c4)c3C)C(=N)N21` belongs -2.58% (inactive). The figure for `CC(C)N1CCC(N2CCN(Cc3cccnc3)CC2CCO)CC1` (stereo not given) is -2.03% (inactive).

Take `CCN1CCN(c2cc3nc(C)n(Cc4ccccc4)c(=O)c3cc2NC(=O)c2ccccc2F)CC1`: the inhibition is 98.3% (active). With `Cc1ccc(C(=O)OC(C)CN2CCOCC2)cc1` (stereo not given), the inhibition is -9.42% (inactive).

In the case of `O=C1OC(/C=C/c2ccccc2)=NC/1=C/c1ccco1`, the inhibition was -4.68% (inactive). On to `Cn1cc(S(=O)(=O)N2CCC(Cc3ccccc3)CC2)c(=O)n(C)c1=O`, for which the inhibition was -5.82% (inactive). To `COc1ccc(/C=C/C(=O)OCC(=O)Nc2cccc(Oc3ccccc3)c2)c(OC)c1` belongs -2.55% (inactive). The figure for `Cc1oc(-c2ccccc2F)nc1CS(=O)(=O)CC(=O)NCCCN(C)C1CCCCC1` is 2.98% (inactive). To `O=[N+]([O-])c1cccc(C2=NCCS2)c1` belongs -6.13% (inactive). On to `Cc1cc(C(=O)N/N=C/c2ccc(N3CCOCC3)cc2)c(C)o1`, for which the inhibition is 7.7% (inactive).

Consider `COc1cc(NC(=S)NCc2ccc(S(N)(=O)=O)cc2)cc(OC)c1`, for which the inhibition is 11.8% (inactive).

On to `N/C(=N\OC(=O)CCc1ccccc1)c1cccnc1`, for which the inhibition was -5.44% (inactive).

For the molecule `COc1ccccc1Cn1c(C)nnc1-c1cnn(C)c1N`, the inhibition is 0.00407% (inactive). The figure for `CC(C)C(=O)Nc1ccc2oc(=O)ccc2c1` is 2.46% (inactive); for `CCCCN(CC)CCCNC(=O)CS(=O)(=O)Cc1nc(-c2cccc(OC)c2)oc1C` it is 72.4% (active); for `OC(c1nnc(-c2ccccc2)o1)c1cccs1` (stereo not given) it is 0.18% (inactive).

Consider `S=C1Nc2cc(Cl)ccc2Sc2ccccc21`, for which the inhibition is -5.54% (inactive). To `CC1=C(C(=O)Nc2cc(C)ccn2)C(c2cnn(C)c2)C2=C(CC(c3ccccc3)CC2=O)N1` (stereo not given) belongs 1% (inactive); to `CCC(=O)Nc1sc(C(=O)Nc2ccccc2)c(C)c1C(=O)OC`, 0.3% (inactive).

With `CN(C)c1nc(-c2cccnc2)nc(-c2ccc(Cl)cc2)c1C#N`, the inhibition was 8.3% (inactive).

On to `Fc1ccccc1Cc1ccc(Cl)nn1`, for which the inhibition was -4.31% (inactive). The figure for `Cc1ccc(C(C(=O)NC2CCCC2)N(Cc2ccco2)C(=O)CCC(=O)Nc2ccccn2)cc1` (stereo not given) is -1.72% (inactive); for `CCOC(=O)C(NC(C)=O)C(=O)Nc1ccc(OC)cc1` (stereo not given) it is -2% (inactive); for `CCS(=O)(=O)c1ccc(C(=O)NC)c(Cl)c1Cl` it is 2.32% (inactive). The figure for `O=C(/C=C/c1ccc(Cl)cc1)Nc1ccc(S(=O)(=O)Nc2ncccn2)cc1` is 63.3% (active). The figure for `c1ccc(-c2noc(-c3cccs3)n2)nc1` is -1.93% (inactive); for `NS(=O)(=O)c1ccc(NC(=O)COC(=O)c2ccc(Cl)nc2)cc1` it is -7.52% (inactive).

For `CC(=O)NC1=NN(C(C)=O)C(C)(c2ccc(Cl)s2)S1` (stereo not given), the inhibition is 37.2% (inactive).

For the molecule `Cc1cc(C)cc(C(=O)N2CCN=C2SCc2ccc([N+](=O)[O-])cc2)c1`, the inhibition was 20.5% (inactive). To `Cc1cc(/C=C(/C#N)C(=O)Nc2ccc(Cl)cc2)c(C)n1-c1cccnc1` belongs 56.9% (active). `COc1ccccc1NC(=O)CCSc1nnc(-c2ccc(O)cc2)o1`: the inhibition was -3.54% (inactive).

One may read the inhibition as the relative decrease from the control value, in per cent.
